# In PubChem BioAssay (NCATS):
# Values without a mark were called inactive. Inconclusive results are not listed. Entries that show only a call come without a potency. Active and inactive are the calls of the source. Unless noted, calls come from the whole dose curve; as a rule, active = well fitted curve in the direction sought with a large enough effect; inconclusive = small, poorly fitted or top-dose-only effect, or another doubt; inactive = no such curve, though single readings can be large; an effect the other way counts as inactive or inconclusive.
# Tests used:
# [1] = Viability counterscreen for antagonist of constitutive androstane receptor (CAR) against the NCATS DSHEA and TCM libraries (AID 1794837);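 note: compound exposure lasted 24 h before viability reading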
# Outline: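 Cell viability, CellTiter-Fluor, Ex/Em 405/540 nm, 1 h at 37C. HepG2-CYP2B6-hCAR, 2,500 cells/well; cpds + CITCO 48 uM final (antagonist mode), 24 h, 37C/5% CO2.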
# [2] = molecular target: Nuclear receptor subfamily 1 group I member 3 (Homo sapiens) (UniProt Q14994); experiment: Primary qHTS for agonist of constitutive androstane receptor (CAR) against the NCATS DSHEA and TCM libraries (AID 1794839);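 note: HepG2 cells expressing human CAR with a CYP2B6 reporter plus PK11195 antagonist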
# Chain of Nuclear receptor subfamily 1 group I member 3 (Homo sapiens) (Q14994 whole entry, looked up): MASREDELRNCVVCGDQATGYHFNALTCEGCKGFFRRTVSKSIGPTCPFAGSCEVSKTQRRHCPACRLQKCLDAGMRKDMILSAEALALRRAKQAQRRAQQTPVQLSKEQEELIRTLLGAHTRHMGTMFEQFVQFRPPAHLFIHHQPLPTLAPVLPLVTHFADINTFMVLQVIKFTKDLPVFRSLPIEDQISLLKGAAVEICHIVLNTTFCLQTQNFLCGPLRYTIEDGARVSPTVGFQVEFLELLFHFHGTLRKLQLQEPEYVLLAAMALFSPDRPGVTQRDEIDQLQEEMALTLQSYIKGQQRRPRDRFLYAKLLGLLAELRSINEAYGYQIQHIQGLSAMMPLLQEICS
# Outline: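 Luminescence from ONE-Glo luciferase was the agonist read-out in HepG2-CYP2B6-hCAR cells exposed 24 h to test substances. Wells also held the CAR antagonist PK11195 at 0.75 µM final. Viability was by CellTiter-Fluor fluorescence.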
# [3] = HepG2 viability counterscreen (readout 2: ATP content) against the NCATS DSHEA and TCM libraries (AID 1794840)
# Outline: (§1)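 1,000 HepG2 cells/well, 4 h attach; compounds ~24 h, 37C/5% CO2. Readout 1: GF-AFC 25 uM final, 30 min, fluorescence 380/510 nm. Readout 2: CellTiter-Glo, 30 min RT, luminescence.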
# [4] = HepG2 viability counterscreen (readout 1: protease activity) against the NCATS DSHEA and TCM libraries (AID 1794841);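 note: cells exposed to compounds for about 24 h before the protease read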
# Outline: as §1
# [5] = molecular target: Cytochrome P450 3A4 (Homo sapiens) (UniProt P08684); experiment: qHTS for inhibitors of CYP3A4 against the NCATS DSHEA and TCM libraries (AID 1919971); note: potency is the fitted concentration of half-maximal effect;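 for activity change, negative = inhibition: inhibition lowers luminescence from luciferin made by CYP3A4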
# Chain of Cytochrome P450 3A4 (Homo sapiens) (P08684 whole entry, looked up): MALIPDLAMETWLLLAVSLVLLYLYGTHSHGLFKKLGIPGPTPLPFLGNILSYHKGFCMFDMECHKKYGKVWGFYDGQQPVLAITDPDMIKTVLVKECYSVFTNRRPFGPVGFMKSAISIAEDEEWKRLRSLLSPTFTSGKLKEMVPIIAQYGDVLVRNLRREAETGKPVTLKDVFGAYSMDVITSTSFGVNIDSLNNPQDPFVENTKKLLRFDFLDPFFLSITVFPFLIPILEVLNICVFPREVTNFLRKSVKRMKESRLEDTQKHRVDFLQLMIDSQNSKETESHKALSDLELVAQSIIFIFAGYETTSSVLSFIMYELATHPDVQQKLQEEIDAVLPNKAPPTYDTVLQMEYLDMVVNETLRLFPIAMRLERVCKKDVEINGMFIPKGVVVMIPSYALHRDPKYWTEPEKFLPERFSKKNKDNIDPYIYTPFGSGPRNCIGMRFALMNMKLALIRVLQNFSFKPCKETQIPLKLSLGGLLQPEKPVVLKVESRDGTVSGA
# Outline: (§2)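 Luminescent P450-Glo format: compounds preincubated 15 min with enzyme and luciferin substrate, reaction run 30-45 min after NADPH regeneration solution. Intraplate controls: ketoconazole for CYP3A4 and CYP2C19, sulfaphenazole for CYP2C9.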
# [6] = molecular target: Cytochrome P450 2D6 (Homo sapiens) (UniProt P10635); experiment: qHTS for inhibitors of CYP2D6 against the NCATS DSHEA and TCM libraries (AID 1919972)
# Chain of Cytochrome P450 2D6 (Homo sapiens) (P10635 whole entry, looked up): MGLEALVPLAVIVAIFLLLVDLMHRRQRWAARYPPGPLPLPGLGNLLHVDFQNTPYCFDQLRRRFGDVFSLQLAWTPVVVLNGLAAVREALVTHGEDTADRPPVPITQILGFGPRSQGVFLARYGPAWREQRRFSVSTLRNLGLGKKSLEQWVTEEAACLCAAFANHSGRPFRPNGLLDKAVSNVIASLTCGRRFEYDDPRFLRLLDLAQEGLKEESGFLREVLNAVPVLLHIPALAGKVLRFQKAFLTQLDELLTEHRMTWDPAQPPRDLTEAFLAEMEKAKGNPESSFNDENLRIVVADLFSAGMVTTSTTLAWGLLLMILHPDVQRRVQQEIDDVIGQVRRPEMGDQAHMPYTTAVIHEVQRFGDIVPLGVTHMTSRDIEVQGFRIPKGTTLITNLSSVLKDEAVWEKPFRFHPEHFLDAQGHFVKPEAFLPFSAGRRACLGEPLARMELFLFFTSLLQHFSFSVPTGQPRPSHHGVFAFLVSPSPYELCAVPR
# Outline: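 Luminescent P450-Glo read-out of CYP2D6 turnover of a luciferin substrate after NADPH-driven reaction of 30-45 min at room temperature. Compounds were first preincubated 15 min with enzyme at titrated concentrations; quinidine was the intraplate control.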
# [7] = molecular target: Cytochrome P450 2C19 (Homo sapiens) (UniProt P33261); experiment: qHTS for inhibitors of CYP2C19 against the NCATS DSHEA and TCM libraries (AID 1919974);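 note: luminescence from luciferin released by CYP2C19 oxidation of a pro-luciferin substrate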; note: potency is the fitted concentration of half-maximal effect
# Chain of Cytochrome P450 2C19 (Homo sapiens) (P33261 whole entry, looked up): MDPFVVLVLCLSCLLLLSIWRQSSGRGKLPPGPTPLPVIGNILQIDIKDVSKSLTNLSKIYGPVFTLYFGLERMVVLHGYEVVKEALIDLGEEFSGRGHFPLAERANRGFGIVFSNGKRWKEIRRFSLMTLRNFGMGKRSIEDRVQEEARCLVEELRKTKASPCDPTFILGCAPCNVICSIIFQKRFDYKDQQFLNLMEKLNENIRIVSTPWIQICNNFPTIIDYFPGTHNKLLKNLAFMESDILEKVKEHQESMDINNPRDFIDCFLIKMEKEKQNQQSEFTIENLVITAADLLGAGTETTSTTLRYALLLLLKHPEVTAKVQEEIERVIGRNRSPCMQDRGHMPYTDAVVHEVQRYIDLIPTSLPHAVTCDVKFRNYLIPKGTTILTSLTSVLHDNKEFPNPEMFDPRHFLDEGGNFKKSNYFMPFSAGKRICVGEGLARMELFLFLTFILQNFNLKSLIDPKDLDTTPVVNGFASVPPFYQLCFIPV
# Outline: as §2
# [8] = KB-3-1 P-gp reporter qHTS against the NCATS DSHEA and TCM libraries (AID 1919975)
# Outline: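 CellTiter-Glo luminescence viability readout; KB-3-1 parental cells, 500/well, attached ~4 h, then compound for ~72 h, 37C, 5% CO2. Bortezomib intraplate control.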
# [9] = molecular target: Cytochrome P450 1A2 (Homo sapiens) (UniProt P05177); experiment: qHTS for inhibitors of CYPIA2 against the NCATS DSHEA and TCM libraries (AID 1919976);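 note: light from luciferin formed by CYP1A2 from a pro-luciferin substrate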
# Chain of Cytochrome P450 1A2 (Homo sapiens) (P05177 whole entry, looked up): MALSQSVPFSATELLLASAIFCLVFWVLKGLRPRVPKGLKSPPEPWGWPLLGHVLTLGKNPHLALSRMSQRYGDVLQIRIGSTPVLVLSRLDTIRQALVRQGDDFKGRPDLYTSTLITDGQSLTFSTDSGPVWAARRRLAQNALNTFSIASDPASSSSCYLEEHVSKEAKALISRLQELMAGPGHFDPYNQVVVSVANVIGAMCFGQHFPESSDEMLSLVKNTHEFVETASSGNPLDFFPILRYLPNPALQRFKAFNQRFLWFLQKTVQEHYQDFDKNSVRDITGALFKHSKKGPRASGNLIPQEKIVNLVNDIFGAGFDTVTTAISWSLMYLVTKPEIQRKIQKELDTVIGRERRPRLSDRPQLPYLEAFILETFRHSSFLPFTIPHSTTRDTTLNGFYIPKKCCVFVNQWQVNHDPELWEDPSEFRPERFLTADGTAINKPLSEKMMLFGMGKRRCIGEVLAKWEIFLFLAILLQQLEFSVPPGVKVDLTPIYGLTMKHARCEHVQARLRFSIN
# Outline: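 Human CYP1A2 with pro-luciferin substrate (typically 100 mM KPO4), 15 min preincubation with compound, then 1x NADPH regeneration for 30-45 min at room temperature in the dark. Luciferin quantified by luciferase luminescence; furafylline intraplate control.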
# [10] = qHTS Counterscreen for compound interference against the NCATS DSHEA and TCM libraries (AID 1919978); conditions: firefly luciferase detection reagent interference, luminescence;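 note: compounds preincubated with 1 µM D-luciferin or buffer before detection reagent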
# Outline: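 Luminescence counterscreen for detection-kit interference: compounds at 19.5 nM–39.8 uM final, 15 min RT with 1 uM D-luciferin or buffer only; detection reagent added, 30 min RT, then read.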
# [11] = Dual reporter qHTS for agonist of Pregnane X Receptor (hPXR) against the NCATS DSHEA and TCM libraries: Fluorescence readout (AID 1920058)
# Outline: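 hPXR-Luc HepG2 cells, 2000/well in charcoal-stripped serum, attached 5 h, dosed for ~24 h at 37 °C. Fluorescence read is CellTiter-Fluor viability (Ex/Em 405/540 nm); rifampicin positive, tetraoctyl ammonium bromide (92 µM) cytotoxicity controls.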
# [12] = molecular target: Nuclear receptor subfamily 1 group I member 2 (Homo sapiens) (UniProt O75469); experiment: Dual reporter qHTS for antagonist of Pregnane X Receptor (hPXR) against the NCATS DSHEA and TCM libraries: Luminescence Readout (AID 1920060);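 note: HepG2 cells carrying hPXR luciferase reporter stimulated with rifampicin at 2 µM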
# Chain of Nuclear receptor subfamily 1 group I member 2 (Homo sapiens) (O75469 whole entry, looked up): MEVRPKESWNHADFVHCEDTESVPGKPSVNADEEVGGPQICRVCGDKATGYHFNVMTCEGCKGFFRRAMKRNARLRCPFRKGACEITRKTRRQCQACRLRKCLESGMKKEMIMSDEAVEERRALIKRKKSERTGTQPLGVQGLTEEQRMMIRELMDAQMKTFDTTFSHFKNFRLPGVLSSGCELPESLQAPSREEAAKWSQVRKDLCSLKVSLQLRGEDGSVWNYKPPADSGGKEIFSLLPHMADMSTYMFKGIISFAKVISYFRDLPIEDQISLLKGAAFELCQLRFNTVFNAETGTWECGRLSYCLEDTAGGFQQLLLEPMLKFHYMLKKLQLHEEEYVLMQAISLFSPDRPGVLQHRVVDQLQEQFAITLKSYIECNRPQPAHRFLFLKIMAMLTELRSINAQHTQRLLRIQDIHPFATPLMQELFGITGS
# Outline: (§3)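 hPXR-Luc HepG2 cells exposed 24 h at 37 C to compounds with 2 uM rifampicin in antagonist mode; luciferase luminescence measured by ONE-Glo, with CellTiter-Fluor viability read beforehand.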
# [13] = Dual reporter qHTS for antagonist of Pregnane X Receptor (hPXR) against the NCATS DSHEA and TCM libraries: Fluorescence Readout (AID 1920061)
# Outline: as §3
# [14] = molecular target: Lysosomal acid glucosylceramidase (Homo sapiens) (UniProt P04062); experiment: Glucocerebrosidase-p2 (AID 348; in the data active = potency below about 10 µM; note: potency is the fitted concentration of half-maximal effect); conditions: purified GBA, blue fluorogenic substrate, 40 min
# Chain of Lysosomal acid glucosylceramidase (Homo sapiens) (P04062 whole entry, looked up): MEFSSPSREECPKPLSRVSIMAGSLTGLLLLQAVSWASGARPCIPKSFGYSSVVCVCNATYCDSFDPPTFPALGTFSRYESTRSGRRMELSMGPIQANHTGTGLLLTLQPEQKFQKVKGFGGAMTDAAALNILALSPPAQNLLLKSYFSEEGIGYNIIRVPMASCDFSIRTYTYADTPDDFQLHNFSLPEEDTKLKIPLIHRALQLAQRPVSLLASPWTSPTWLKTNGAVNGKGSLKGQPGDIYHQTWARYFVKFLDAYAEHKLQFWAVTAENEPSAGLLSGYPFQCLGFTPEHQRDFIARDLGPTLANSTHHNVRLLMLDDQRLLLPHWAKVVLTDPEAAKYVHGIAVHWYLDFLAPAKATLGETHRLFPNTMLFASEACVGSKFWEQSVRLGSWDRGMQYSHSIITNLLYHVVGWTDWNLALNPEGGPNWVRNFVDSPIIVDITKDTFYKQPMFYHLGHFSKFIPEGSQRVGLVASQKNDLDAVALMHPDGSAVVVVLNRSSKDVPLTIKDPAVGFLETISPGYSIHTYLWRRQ
# Outline: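 Compounds titrated from 0.6 nM upwards against 0.2 nM enzyme in pH 5.9 citric acid/KH2PO4, taurocholate, tween-20; blue fluorogenic substrate 80 uM, 40 min room temperature, stopped and read Ex 365/Em 440 for AC50.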
# [15] = AP1 Signaling Pathway (AID 357; active = well fitted curve in either direction with a large enough effect, not every such curve was filed as active;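 note: ME-180 reporter cells stimulated with EGF at its EC50 level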); conditions: ME-180 (cervical carcinoma) AP-1-bla reporter, EGF-induced, beta-lactamase ratio, 5 h; at 7.69 µM (top of the series) unless noted
# Outline: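 Cells are seeded overnight, exposed to compound titrations and an EC50 level of EGF for 5 hours at 37 °C, then loaded with CCF4 dye for 2.5 hours. Beta-lactamase activity under the AP-1 element is read as a blue/green ratio.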
# [16] = molecular target: Glucocorticoid receptor (Homo sapiens) (UniProt P04150); experiment: GR-GFP Redistribution (AID 450;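 active = compounds whose dose series gives a full or clear partial fitted curve of increased nuclear translocation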; note: potency is the fitted concentration of half-maximal effect); conditions: U2OS GR-GFP nuclear translocation, laser cytometry, 2 h
# Chain of Glucocorticoid receptor (Homo sapiens) (P04150 whole entry, looked up, the tested form may be a part): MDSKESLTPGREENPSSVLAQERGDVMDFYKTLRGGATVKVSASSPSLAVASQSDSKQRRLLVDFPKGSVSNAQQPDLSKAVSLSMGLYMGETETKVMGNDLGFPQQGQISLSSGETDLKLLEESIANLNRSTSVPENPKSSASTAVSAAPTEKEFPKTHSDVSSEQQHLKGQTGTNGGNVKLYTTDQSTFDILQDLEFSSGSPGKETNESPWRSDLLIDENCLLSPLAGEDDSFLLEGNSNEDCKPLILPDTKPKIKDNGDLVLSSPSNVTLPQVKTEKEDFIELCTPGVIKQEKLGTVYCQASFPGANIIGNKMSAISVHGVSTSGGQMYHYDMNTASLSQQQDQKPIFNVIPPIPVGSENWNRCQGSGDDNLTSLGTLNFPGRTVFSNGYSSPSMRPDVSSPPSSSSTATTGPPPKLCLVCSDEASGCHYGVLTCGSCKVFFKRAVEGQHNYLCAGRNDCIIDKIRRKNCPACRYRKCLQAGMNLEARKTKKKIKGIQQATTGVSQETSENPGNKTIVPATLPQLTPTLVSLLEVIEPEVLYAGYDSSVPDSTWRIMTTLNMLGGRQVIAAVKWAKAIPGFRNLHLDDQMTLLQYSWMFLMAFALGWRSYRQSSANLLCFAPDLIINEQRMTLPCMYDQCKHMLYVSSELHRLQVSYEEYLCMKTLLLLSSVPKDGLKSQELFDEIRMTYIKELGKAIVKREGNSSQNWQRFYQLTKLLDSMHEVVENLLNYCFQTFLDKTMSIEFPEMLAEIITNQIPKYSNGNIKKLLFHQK
# [17] = molecular target: Glucocorticoid receptor (Homo sapiens) (UniProt P04150); experiment: GR-EFC Redistribution (AID 451; calls by dose curve; note: potency is the fitted concentration of half-maximal effect); conditions: CHO-K1 GR-EFC translocation, beta-gal luminescence, 2 h
# Outline: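 CHO-K1 cells stably expressing nuclear-localized β-gal enzyme acceptor and GR fused C-terminally to the enzyme donor fragment; ligand-driven nuclear translocation restores β-gal by complementation. Compounds titrated up to 46 uM final, 2 h at 37 °C; luminescence read.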
# [18] = molecular target: Mitogen-activated protein kinase 10 (Mus musculus) (UniProt Q61831); experiment: JNK3 AlphaScreen Assay (AID 530; active = well fitted curve in either direction with a large enough effect, not every such curve was filed as active;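 note: kinase came from lysate of stimulated human HepG2 cells; signal reports phosphorylation of biotinylated GST-cJun 1-79 at Ser73 with 10 µM ATP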)
# Outline: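 Inhibitors reduce antibody binding to phosphorylated biotin-cJun, lowering AlphaScreen luminescence. Lysates from HepG2 cells pre-activated by IL-1beta plus TNF-alpha supplied JNK3; compounds were titrated.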
# [19] = molecular target: Ubiquitin carboxyl-terminal hydrolase 1 (Homo sapiens) (UniProt O94782); experiment: Inhibitors of USP1/UAF1: Pilot qHTS (AID 504865);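 note: rhodamine fluorescence freed from ubiquitin-rhodamine substrate followed over time; top concentration of the series differs between compounds; nearly all actives have a fitted effect of over 35% in size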
# Chain of Ubiquitin carboxyl-terminal hydrolase 1 (Homo sapiens) (O94782 whole entry, looked up): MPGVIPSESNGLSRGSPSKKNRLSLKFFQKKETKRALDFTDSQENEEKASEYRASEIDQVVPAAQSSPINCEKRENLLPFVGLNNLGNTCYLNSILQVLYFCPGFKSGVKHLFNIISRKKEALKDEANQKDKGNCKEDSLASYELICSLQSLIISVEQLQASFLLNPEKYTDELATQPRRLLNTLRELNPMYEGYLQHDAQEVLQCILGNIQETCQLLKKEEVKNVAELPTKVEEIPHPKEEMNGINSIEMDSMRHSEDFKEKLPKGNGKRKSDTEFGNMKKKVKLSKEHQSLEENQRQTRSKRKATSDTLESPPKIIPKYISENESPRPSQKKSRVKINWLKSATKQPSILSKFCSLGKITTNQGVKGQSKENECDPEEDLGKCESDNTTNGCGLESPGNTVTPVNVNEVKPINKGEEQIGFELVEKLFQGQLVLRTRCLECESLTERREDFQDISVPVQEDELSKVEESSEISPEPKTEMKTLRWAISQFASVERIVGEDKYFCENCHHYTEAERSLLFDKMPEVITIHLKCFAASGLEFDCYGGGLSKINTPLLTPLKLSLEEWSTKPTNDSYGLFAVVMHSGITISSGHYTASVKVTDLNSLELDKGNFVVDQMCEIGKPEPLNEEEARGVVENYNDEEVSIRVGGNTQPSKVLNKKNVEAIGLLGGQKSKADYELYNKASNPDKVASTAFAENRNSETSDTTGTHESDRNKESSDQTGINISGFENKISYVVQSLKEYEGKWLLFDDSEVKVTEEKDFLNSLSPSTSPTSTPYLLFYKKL
# Outline: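 1nM USP1/UAF1 + cpd, 15 min RT; start w/ Ub-Rho 150nM final; kinetic FL 480/540 nm, 6 reads q60 s. Buffer 50mM HEPES pH 7.8, 0.5mM EDTA, 1mM TCEP, 0.01% Tween-20, 0.1 mg/ml BSA.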
# [20] = NFAT Signaling Pathway (AID 444; active = well fitted curve in either direction with a large enough effect, not every such curve was filed as active;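 note: carbachol stimulus at about its EC50 of 1 µM final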); conditions: Jurkat NFAT-bla M1, carbachol, beta-lactamase ratio, 5 h; at 7.69 µM (top of the series) unless noted
# Outline: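 Jurkat cells carrying an NFAT-driven β-lactamase reporter and co-transfected muscarinic M1 receptor were treated with compound plus carbachol (1 uM final, an EC50 level) for 5 h at 37 °C. CCF4 loading followed for 1 h at RT; 460/530 nm ratio gave %activity.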
smiles,measurement,setting,value
CC[C@H](CC[C@@H](C)[C@H]1CCC2C3CCC4C[C@@H](O)CC[C@]4(C)C3CC[C@@]21C)C(C)C (some centres undefined),outcome,[1],inactive
same,Potency,[2],inactive
same,outcome,[3],inactive
same,outcome,[4],inactive
same,Potency,[5],inactive
same,Potency,[6],inactive
same,Potency,[7],inactive
same,outcome,[8],inactive
same,Potency,[9],inactive
same,max response,[10],-1.23%
same,outcome,[11],inactive
same,outcome,[12],inactive
same,outcome,[13],inactive
COc1ccc2[nH]cc(CCNc3nc(-c4ccccc4OC)nc4ccccc34)c2c1,Potency,[14],> 11.4 µM
same,"activity change, negative = inhibition",[15],23.7%
same,Potency,[16],> 46 µM
same,Potency,[17],> 46 µM
same,Potency,[18],inactive
same,Potency,[19],inactive
C=C(C)C1CC=C(C)C(O)C1 (centres undefined),Potency,[18],inactive
same,outcome,[1],inactive
same,Potency,[2],inactive
same,outcome,[4],inactive
same,Potency,[5],inactive
same,Potency,[6],inactive
same,outcome,[8],inactive
same,max response,[10],4.01%
same,outcome,[11],inactive
same,outcome,[12],inactive
C=C1CC[C@H](O)C/C1=C\C=C1/CCC[C@]2(C)[C@@H]([C@H](C)CC[C@H](C)C(C)C)CC[C@@H]12,outcome,[1],inactive
same,Potency,[2],inactive
same,outcome,[3],inactive
same,outcome,[4],inactive
same,Potency,[5],15.8 µM (active)
same,Potency,[6],inactive
same,Potency,[7],22.4 µM (active)
same,outcome,[8],inactive
same,Potency,[9],inactive
same,max response,[10],-0.676%
same,outcome,[11],inactive
same,outcome,[12],inactive
same,outcome,[13],inactive
O=C(O)CC(O)(C(=O)O)C(O)C(=O)O (centres undefined),outcome,[1],inactive
same,Potency,[2],inactive
same,outcome,[3],inactive
same,outcome,[4],inactive
same,Potency,[5],inactive
same,Potency,[6],inactive
same,Potency,[7],inactive
same,outcome,[8],inactive
same,Potency,[9],inactive
same,max response,[10],1.8%
same,outcome,[11],inactive
same,outcome,[12],inactive
CC(C)(O)[C@@H]1CC[C@](C)([C@@H]2[C@H](O)C[C@]3(C)C4C[C@@H](O[C@H]5O[C@@H](CO)[C@H](O)[C@@H](O)[C@@H]5O)C5C(C)(C)[C@H](O[C@H]6OC[C@H](O)[C@@H](O)[C@@H]6O)CC[C@]56CC46CC[C@@]23C)O1 (some centres undefined),outcome,[1],inactive
same,Potency,[2],inactive
same,outcome,[3],inactive
same,outcome,[4],inactive
same,Potency,[5],inactive
same,Potency,[6],inactive
same,Potency,[7],inactive
same,outcome,[8],inactive
same,Potency,[9],inactive
same,max response,[10],1.31%
same,outcome,[11],inactive
same,outcome,[12],inactive
same,outcome,[13],inactive
Cc1ncc(COP(=O)(O)O)c(C)c1O,Potency,[14],> 11.4 µM
same,"activity change, negative = inhibition",[15],9.96%
same,"activity change, negative = inhibition",[20],-4.14%
same,Potency,[16],> 46 µM
same,"activity change, negative = inhibition",[18],4.19% [at 11.4 µM]
same,outcome,[1],inactive
same,Potency,[2],inactive
same,outcome,[3],inactive
same,outcome,[4],inactive
same,Potency,[5],inactive
same,Potency,[6],inactive
same,Potency,[7],7.08 µM (active)
same,outcome,[8],inactive
same,max response,[10],-1.84%
same,outcome,[11],inactive
same,outcome,[12],inactive
same,outcome,[13],inactive
